According to the supplement of paper PMC11732987, “Enantioselective OTUD7B fragment discovery through chemoproteomics screening and high-throughput optimisation” (Communications Chemistry, 2025):

What was measured:
Assay in all cases: log2 ratio of Biotin-Ahx-Ub-VS probe labelling (fragment/DMSO); higher = less target engagement (more negative = stronger competition), active = hit call of the paper (q ≤ 0.05, log2 ratio ≤ -1)
Details in all cases: compound concentration: 200 uM; treatment time: 3 h
OTUD6B = molecular target: T1, OTUD6B (UniProt Q8N6M0)
T1 sequence (whole entry): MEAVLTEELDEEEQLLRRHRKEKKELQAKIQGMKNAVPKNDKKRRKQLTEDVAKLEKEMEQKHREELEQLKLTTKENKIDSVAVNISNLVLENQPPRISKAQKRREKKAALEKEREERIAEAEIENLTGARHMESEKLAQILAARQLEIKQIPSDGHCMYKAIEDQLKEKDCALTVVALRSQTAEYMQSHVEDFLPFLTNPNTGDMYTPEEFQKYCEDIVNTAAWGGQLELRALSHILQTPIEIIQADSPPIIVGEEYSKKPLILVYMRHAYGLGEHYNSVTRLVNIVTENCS
Method in brief: (§1)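 HEK293T lysate (495 µg per sample, in Tris/CHAPS/IGEPAL buffer with protease inhibitors) was exposed in triplicate for 3 h to fragment at 200 µM or to vehicle, then to Biotin-Ahx-Ub-VS at 0.5 µM final for 1 h. Labelled DUBs were enriched on NeutrAvidin, digested with LysC and trypsin, and analysed by diaPASEF LC-MS/MS. Spectronaut label-free quantities were normalised to the global median, and values are average log2 ratios of fragment over vehicle from an unpaired t-test. Only proteins with ≥2 unique peptides were used.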

OTUD7B = molecular target: T2, OTUD7B (UniProt Q6GQQ9)
T2 sequence (whole entry): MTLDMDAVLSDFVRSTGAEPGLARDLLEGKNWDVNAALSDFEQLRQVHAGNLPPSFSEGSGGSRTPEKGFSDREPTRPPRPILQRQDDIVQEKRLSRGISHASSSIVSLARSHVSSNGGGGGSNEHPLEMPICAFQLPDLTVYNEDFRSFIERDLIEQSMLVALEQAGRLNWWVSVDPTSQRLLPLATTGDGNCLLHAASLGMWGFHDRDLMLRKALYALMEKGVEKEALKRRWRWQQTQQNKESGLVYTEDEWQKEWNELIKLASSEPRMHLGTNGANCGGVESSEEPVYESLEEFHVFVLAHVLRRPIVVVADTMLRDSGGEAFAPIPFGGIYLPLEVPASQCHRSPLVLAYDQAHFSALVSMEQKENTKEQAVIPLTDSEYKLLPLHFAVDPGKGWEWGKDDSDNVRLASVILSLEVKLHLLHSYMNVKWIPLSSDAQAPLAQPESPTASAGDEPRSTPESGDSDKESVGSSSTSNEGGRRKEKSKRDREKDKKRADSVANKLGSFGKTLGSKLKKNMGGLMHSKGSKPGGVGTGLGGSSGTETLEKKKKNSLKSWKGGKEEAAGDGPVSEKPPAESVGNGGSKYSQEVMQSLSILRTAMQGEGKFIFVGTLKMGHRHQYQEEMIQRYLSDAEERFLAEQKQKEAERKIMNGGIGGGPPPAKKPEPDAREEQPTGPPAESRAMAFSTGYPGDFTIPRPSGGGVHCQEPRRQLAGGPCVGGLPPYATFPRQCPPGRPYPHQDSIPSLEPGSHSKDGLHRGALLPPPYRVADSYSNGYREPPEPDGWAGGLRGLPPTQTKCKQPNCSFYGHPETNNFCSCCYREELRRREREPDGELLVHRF
Method in brief: as §1

PRPF8 = PRPF8 (UniProt Q6P2Q9)
Method in brief: as §1

PSMD7 = molecular target: T3, PSMD7 (UniProt P51665)
T3 sequence (whole entry): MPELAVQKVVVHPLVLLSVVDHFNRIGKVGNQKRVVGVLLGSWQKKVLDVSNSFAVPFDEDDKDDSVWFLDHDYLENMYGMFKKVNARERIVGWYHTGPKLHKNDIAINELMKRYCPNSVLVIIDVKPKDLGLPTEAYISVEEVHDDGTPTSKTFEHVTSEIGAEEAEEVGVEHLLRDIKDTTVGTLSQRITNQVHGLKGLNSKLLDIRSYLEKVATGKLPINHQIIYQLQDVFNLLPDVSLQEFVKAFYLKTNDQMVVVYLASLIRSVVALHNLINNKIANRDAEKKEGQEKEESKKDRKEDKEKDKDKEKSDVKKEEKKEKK
Method in brief: as §1

UCHL1 = UCHL1 (UniProt P09936)
Chain of UCHL1 (P09936 whole entry, looked up): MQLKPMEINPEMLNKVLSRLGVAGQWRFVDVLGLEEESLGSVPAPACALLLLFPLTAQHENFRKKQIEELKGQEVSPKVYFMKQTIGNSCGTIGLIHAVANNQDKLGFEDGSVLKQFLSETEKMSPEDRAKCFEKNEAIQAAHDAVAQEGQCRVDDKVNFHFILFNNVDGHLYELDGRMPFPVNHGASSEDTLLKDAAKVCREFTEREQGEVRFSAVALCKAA
Method in brief: as §1

UCHL3 = molecular target: T4, UCHL3 (UniProt P15374)
T4 sequence (whole entry): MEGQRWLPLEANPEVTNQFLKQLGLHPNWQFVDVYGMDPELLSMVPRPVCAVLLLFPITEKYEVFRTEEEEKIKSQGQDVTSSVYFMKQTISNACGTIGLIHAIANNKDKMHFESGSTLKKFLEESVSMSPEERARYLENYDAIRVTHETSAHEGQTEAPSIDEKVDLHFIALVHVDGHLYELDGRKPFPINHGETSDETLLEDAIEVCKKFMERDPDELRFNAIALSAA
Method in brief: as §1

UCHL5 = molecular target: T5, UCHL5 (UniProt Q9Y5K5)
T5 sequence (whole entry): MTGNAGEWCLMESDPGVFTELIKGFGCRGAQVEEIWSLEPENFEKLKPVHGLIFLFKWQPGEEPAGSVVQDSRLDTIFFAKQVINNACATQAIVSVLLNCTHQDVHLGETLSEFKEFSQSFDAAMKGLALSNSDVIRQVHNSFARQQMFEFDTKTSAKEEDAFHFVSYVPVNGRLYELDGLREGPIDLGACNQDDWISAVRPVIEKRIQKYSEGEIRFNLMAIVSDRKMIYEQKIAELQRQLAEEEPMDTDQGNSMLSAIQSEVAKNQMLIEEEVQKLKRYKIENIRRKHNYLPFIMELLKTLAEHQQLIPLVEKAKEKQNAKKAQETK
Method in brief: as §1

USP10 = USP10 (UniProt Q14694)
Chain of USP10 (Q14694 whole entry): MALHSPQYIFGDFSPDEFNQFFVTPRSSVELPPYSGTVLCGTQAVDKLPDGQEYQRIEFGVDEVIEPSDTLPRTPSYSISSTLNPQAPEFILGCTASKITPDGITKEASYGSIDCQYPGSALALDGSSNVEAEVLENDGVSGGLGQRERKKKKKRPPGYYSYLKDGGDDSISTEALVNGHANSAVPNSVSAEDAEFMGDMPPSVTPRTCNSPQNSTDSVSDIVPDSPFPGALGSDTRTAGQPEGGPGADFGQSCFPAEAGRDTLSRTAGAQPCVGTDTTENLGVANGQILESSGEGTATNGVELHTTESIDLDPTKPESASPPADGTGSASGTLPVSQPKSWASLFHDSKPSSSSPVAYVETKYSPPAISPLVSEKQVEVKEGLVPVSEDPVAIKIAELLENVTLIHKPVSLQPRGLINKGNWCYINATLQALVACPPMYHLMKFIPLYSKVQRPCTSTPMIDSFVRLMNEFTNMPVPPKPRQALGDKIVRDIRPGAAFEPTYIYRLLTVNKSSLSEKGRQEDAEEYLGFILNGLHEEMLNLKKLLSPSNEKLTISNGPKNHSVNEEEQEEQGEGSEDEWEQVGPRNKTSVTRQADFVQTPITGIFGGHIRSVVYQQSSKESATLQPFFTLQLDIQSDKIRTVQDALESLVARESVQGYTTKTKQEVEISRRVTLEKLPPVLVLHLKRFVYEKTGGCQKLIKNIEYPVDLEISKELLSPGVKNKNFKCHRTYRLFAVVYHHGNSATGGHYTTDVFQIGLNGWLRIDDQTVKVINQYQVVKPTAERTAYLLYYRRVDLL
Method in brief: as §1

USP15 = molecular target: T6, USP15 (UniProt Q9Y4E8)
T6 sequence (whole entry): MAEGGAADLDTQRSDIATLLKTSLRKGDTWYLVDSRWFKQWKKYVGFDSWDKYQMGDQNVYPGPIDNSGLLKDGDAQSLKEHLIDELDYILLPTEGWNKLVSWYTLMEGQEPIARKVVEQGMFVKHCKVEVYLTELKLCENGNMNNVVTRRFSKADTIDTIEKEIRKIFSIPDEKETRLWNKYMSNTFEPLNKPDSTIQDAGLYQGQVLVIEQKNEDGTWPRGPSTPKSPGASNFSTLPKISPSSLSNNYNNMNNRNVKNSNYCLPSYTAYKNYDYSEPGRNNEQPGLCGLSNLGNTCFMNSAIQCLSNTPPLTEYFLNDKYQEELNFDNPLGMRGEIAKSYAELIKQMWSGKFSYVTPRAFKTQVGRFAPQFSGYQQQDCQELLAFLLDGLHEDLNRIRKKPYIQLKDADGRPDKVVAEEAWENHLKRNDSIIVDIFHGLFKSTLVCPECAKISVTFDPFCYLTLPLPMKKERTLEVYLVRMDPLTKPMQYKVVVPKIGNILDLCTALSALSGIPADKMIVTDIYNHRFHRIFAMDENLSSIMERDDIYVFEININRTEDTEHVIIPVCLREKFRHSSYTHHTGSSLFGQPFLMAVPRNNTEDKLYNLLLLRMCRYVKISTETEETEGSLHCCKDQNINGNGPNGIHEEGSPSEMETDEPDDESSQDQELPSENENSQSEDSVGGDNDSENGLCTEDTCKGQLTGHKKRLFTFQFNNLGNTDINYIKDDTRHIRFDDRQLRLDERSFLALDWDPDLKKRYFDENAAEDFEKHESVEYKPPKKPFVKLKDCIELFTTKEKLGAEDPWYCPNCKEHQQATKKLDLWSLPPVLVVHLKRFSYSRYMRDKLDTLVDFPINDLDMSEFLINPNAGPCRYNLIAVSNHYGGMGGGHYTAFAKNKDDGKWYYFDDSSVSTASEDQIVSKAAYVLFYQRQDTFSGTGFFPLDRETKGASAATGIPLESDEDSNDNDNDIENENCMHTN
Method in brief: as §1

USP16 = USP16 (UniProt Q9Y5T5)
Chain of USP16 (Q9Y5T5 whole entry, looked up): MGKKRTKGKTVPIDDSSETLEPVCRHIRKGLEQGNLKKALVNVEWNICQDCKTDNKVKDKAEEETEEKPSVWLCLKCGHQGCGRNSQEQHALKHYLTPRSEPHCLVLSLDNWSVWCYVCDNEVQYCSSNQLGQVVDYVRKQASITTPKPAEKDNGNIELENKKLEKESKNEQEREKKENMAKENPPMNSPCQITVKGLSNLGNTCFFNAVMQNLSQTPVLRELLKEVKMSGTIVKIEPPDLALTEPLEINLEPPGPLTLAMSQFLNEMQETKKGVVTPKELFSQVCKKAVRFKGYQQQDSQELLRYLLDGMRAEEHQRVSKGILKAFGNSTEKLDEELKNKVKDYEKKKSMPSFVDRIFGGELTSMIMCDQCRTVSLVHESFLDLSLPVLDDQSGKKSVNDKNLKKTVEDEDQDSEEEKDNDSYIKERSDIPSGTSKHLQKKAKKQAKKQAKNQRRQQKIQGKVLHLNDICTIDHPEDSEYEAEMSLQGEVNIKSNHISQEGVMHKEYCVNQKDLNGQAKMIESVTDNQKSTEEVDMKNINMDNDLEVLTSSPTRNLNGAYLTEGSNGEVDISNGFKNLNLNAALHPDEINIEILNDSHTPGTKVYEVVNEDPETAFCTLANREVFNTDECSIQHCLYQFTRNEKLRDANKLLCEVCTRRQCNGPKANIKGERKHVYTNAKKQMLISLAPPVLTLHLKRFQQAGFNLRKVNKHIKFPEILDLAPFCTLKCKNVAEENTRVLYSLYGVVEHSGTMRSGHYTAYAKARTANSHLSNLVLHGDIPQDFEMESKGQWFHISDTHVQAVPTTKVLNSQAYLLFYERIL
Method in brief: as §1

Measured: log2 ratio of Biotin-Ahx-Ub-VS probe labelling

CCN(Cc1ccc(C#N)cc1F)C(=O)CCl
inactive: OTUD6B -0.409 | OTUD7B -0.641 | PRPF8 0.0668 | PSMD7 -0.234 | UCHL3 0.0414 | UCHL5 -0.5 | USP10 -0.11 | USP15 -0.275 | USP16 0.17
active: UCHL1 -1.35
